Paper PMC4336329 (PLoS ONE, 2015)
Screen size: about 310,000 compounds; about 14,000 (4.5%) showed an effect of 50% or more. The effect is printed as a negative number. For the sample, strong results were picked, then their nearest neighbours and some compounds at random.

biological target: human ether-à-go-go-related gene (hERG) potassium channel (human, UniProt Q12809); assay: primary screen, population patch clamp on CHO cells stably expressing hERG; higher = less effect of the substance
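Further: peak tail current of the secondary pulse compared with the same well before compound.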

Chain of human ether-à-go-go-related gene (hERG) potassium channel (Q12809 whole entry, looked up): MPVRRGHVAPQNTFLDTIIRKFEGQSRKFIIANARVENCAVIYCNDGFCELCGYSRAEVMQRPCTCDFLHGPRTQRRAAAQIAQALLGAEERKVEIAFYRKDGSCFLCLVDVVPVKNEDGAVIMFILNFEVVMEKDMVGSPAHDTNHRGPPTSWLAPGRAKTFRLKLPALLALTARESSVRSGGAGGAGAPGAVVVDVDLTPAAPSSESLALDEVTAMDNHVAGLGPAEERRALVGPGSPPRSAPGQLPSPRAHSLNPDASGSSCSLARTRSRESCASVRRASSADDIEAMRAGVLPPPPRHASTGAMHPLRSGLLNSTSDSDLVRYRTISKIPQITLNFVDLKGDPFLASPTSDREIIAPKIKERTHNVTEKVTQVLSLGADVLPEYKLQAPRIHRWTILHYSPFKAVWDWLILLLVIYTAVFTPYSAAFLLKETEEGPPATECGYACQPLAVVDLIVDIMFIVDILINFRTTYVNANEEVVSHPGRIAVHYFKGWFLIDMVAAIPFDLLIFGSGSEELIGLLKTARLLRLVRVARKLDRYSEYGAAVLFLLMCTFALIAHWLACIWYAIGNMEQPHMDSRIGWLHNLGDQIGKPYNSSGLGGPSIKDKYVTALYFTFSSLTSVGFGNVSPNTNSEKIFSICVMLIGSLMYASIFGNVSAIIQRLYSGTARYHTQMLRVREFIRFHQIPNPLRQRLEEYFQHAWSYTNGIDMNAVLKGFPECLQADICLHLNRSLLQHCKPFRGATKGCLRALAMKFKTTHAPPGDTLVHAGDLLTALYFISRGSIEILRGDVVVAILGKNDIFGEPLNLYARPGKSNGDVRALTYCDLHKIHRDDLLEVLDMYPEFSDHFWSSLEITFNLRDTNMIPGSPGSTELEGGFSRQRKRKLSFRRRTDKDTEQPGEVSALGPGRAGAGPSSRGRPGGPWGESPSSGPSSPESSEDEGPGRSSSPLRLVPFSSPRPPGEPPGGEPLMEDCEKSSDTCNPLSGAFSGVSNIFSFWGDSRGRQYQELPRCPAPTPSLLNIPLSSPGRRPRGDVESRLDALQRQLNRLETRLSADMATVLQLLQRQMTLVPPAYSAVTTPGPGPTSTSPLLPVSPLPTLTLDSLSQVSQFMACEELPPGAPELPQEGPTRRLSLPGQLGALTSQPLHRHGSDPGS

SMILES | hERG current change (%, negative = inhibition) at 10uM [%]
COc1cc(CNCCCN2CCOCC2)cc(Br)c1OCc1ccc(Cl)cc1.Cl | -35.5
COc1ccccc1-n1cc(CN2CCN(CC=C(C)C)C(CCO)C2)cn1 (stereo not drawn) | -13.7
CCN1C(=O)C(O)(CC(=O)/C=C/C=C/c2ccccc2)c2ccccc21 (stereo not drawn) | -0.629
CCOC(=O)C1C(=O)Nc2nc(C)nn2C1c1ccccc1 (stereo not drawn) | 14.4
Cc1cccc(Nc2nc(N)nc(CN3CCC(C)CC3)n2)c1C | -37.6
COC(=O)c1ccc(NC(=O)C23CC4CC(C2)CC(n2cnc(Cl)n2)(C4)C3)cc1 | -27.3
Cn1cc(SCC(=O)Nc2nc3ccccc3s2)c2ccccc21 | -5.6
O=C(Nc1ccc2c(c1)OCCO2)C1CCC1 | 7.7
CCCCN(CC)C(=S)Nc1ccc2nc3n(c(=O)c2c1)CCCCC3 | -59
O=C(CSc1ccc(-c2ccco2)nn1)c1ccc(F)cc1 | -25.8
O=C(Nc1ccc(S(=O)(=O)N2CCCCC2)cc1)c1ccc(=O)[nH]c1 | 7.49
O=Cc1cccc(Oc2ccc([N+](=O)[O-])cc2[N+](=O)[O-])c1 | -55
O=C(Cc1cccs1)NCCn1ccc2ccccc21 | -6.95
COc1cc2nc(COc3ccc(C#N)cc3)n(CC#N)c(=O)c2cc1OC | -50.7
CC(C)(C)NC(=O)c1cc(-c2ccccc2)n[nH]1 | 11.5
Cc1ccc(CNC(=O)CN(c2cccc([N+](=O)[O-])c2)S(=O)(=O)c2ccccc2)cc1 | -25
Cc1cc(N/N=C/c2ccc([N+](=O)[O-])o2)nc2ccccc12 | 1.15
CCOC(=O)c1c(S(=O)(=O)N2c3ccccc3CC2C)c(C)n(C)c1C (stereo not drawn) | 13.1
COc1ccc(N2CC(C(=O)N3CCOCC3)CC2=O)cc1 (stereo not drawn) | 18.3
CC(C)c1ccc(NC(=O)c2cc3c(=O)n(C)c4ccccc4c3n2C)cc1 | 6.96
COc1ccc(CN(C)CC2CCCN(CCc3ccc(F)cc3)C2)cc1OC (stereo not drawn) | -64.8
Cc1ccc(C(=O)C2CCN(CC(=O)Nc3ccccc3C)CC2)cc1 | -68.9
CC(C)CCn1nnnc1C(c1ccc(F)cc1)N1CCC(C(N)=O)CC1 (stereo not drawn) | -21.4
COc1cccc(C2=CC(c3ccc(N(C)C)cc3)n3ncnc3N2)c1 (stereo not drawn) | -1.72

SMILES | hERG current change (%, negative = inhibition) at 10uM [%]
Cc1nnc(CN(C)Cc2cn[nH]c2-c2ccc(-c3ccccc3)cc2)o1 | -15.1
Cc1cc(Br)ccc1NC(=O)C(C)c1ccc([N+](=O)[O-])cc1 (stereo not drawn) | -70.7
Cc1ccccc1C(C(=O)NC1CCCCC1)N(C(=O)CNC(=O)c1ccco1)c1cccnc1 (stereo not drawn) | 6.3
O=C(Cc1c(F)cccc1Cl)Nc1ccccc1C(=O)N1CCOCC1 | 3.32
Nc1c(C(=O)Nc2ccc(F)cc2)sc2nc(-c3ccco3)ccc12 | -9.67
O=C(NCCNC1CCC(c2ccccc2)CC1)c1cccs1 (stereo not drawn) | -35.2
COc1cc(/C=C/C(=O)O)cc(OC)c1O | 2.08
COc1cccc(-n2nc(C(=O)N3CCN(Cc4ccccc4)CC3)c3ccccc3c2=O)c1 | -50.3
Cc1cc(C)cc(Nc2cc(C)nc3nc(C)nn23)c1 | -14.7
CCCOc1ccc(-c2nc(=S)[nH][nH]2)cc1 | 20.1
CC(=O)N1CCC(N2CCCC(C(=O)c3cccc(Cl)c3)C2)CC1 (stereo not drawn) | 5.55
COc1ccccc1N(CC(=O)NCCSc1ccc(Cl)cc1)S(C)(=O)=O | -6.87
CCCC[N+]12CCC(CC1)C(C(O)(c1ccccc1)c1ccccc1)C2.[Br-] (stereo not drawn) | 5.84
COc1ccc(/C=N/n2cncn2)cc1Cn1nc(C)c([N+](=O)[O-])c1C | -53.6
O=C(CN1CCN(Cc2ccccc2)CC1)NC(=O)NC1CCCCC1 | -46.3
Cc1ccc(Cn2nnc3c(=O)[nH]c(C4CCN(S(=O)(=O)c5ccccc5F)CC4)nc32)cc1 | -19
C=CCn1c(COc2ccc(Cl)cc2)nnc1SCC(=O)Nc1ccc(S(N)(=O)=O)cc1 | -9.02
CCn1cc([N+](=O)[O-])c(C(=O)NCc2ccc(Cl)cc2)n1 | -6.18
O=C(CSC1=NCCN1)Nc1ccccc1[N+](=O)[O-] | 11.2
COc1cccc(CC(=O)OC(C)C(=O)Nc2ccc(Cl)cn2)c1 (stereo not drawn) | -23.9
Cc1ccccc1C(OCC(O)CN1CCC(C(N)=O)CC1)c1ccccc1 (stereo not drawn) | -59.3
CCOc1ccccc1C(=O)NC(C)c1ccc(-n2ccnc2)cc1 (stereo not drawn) | -57.5
Clc1ccc(-n2ncc3c(NCc4ccccn4)ncnc32)cc1 | 4.15
COc1ccc(/C=N/NC(=O)CCCC(=O)NC2CCCCC2)cc1 | 5.06

SMILES | hERG current change (%, negative = inhibition) at 10uM [%]
COc1cc(NC2c3ccccc3C(=O)N2Cc2ccc3c(c2)OCO3)cc(OC)c1 (stereo not drawn) | -22.4
O=C(CC1(O)C(=O)N(CN2CCOCC2)c2ccccc21)c1ccccc1 (stereo not drawn) | -70.4
O=C(NCC1CCCO1)c1ccc2c(=O)n(Cc3ccco3)c(SCC(=O)N3CCCC3)nc2c1 (stereo not drawn) | -79.3
CC(C)c1ccc(/C=C(\c2nc3ccccc3[nH]2)S(=O)(=O)c2ccccc2)cc1 | 8.64
CCC(=O)N1CCc2cc(OC)c(OC)cc2C1COc1ccc(C(=O)OC)cc1 (stereo not drawn) | -1.37
Cc1ccc(C(=O)N/C(=C\c2cccs2)C(=O)N2CCOCC2)cc1C | -19
CN1CCc2cc3c(cc2[C@H]1[C@@H]1OC(=O)c2c1ccc1c2OCO1)OCO3 | 7.02
COc1ccc(-c2cc(-c3ccc(Br)cc3)nc3ncnn23)cc1OC | -34.4
NC(=O)c1cc([N+](=O)[O-])ccc1NCc1cnccn1 | -12.9
COc1ccc(-c2csc(NC(C)=O)n2)cc1OC | 5.13
COc1ccccc1NC(=O)c1cc(=O)[nH]c2ccccc12 | 33.4
O=C(CSc1nnc(NC(=O)C2CC2)s1)NCc1ccco1 | -4.21
O=C(CSc1n[nH]c(-c2ccco2)n1)Nc1sc2c(c1C(=O)Nc1ccccc1)CCCC2 | -41
Cc1ccc(Cl)cc1N1CCN(C(=O)CNC(=O)c2ccc(Br)o2)CC1 | -55.9
O=C(Nc1ccc(F)cc1)c1oc2ccccc2c1NC(=O)C1CCCC1 | -4.15
N#C/C(=C\c1ccc(-c2cccc([N+](=O)[O-])c2)o1)C(=O)NCCN1CCOCC1 | -47.2
Cc1cc(=O)[nH]c(SCC(=O)NCCOc2ccccc2)n1 | 1.39
Cc1ccc(C)c(SCC(=O)N(C)CC(=O)Nc2ccc(N3CCOCC3)cc2)c1 | -5.12
NC(=O)CN1CCN(S(=O)(=O)c2ccc(Br)cc2)CC1 | 22.4
CCCn1c(CN2CCCCC2C)nc2c1c(=O)n(C)c(=O)n2C (stereo not drawn) | 3.04
Cc1ccccc1-c1ncc(CN2CCC(CO)(CCCc3ccccc3)CC2)cn1 | -10.9
Cc1cc(C(=O)NC2CC(C)(C)Cc3c2cnn3-c2ccccc2)n[nH]1 (stereo not drawn) | -19.2
COc1ccc(C2CC(c3cccs3)=NN2C(=O)COC(=O)C2CCCCC2)cc1OC (stereo not drawn) | -18.1
COc1ccc(NC(=O)CN2CCN(C(=S)NC3CCCC3)CC2)cc1 | -39.1

SMILES | hERG current change (%, negative = inhibition) at 10uM [%]
Cn1c(=O)n(C)c2cc(NC(=O)COc3ccc(Cl)cc3)ccc21 | -59.4
Cn1cc(CN2CCC(C(=O)N3CCCCC3)CC2)c(-c2ccccc2F)n1 | 4.1
CCN(CC(=O)NCc1ccc(F)cc1)C(=O)CCNS(=O)(=O)c1cccc(C)c1 | -51.9
CC(C)c1cc(-c2cc(C(=O)Nc3ccccc3)on2)nc(NCC2CC2)n1 | 10.3
COc1ccc(C2c3[nH]c4ccccc4c3CCN2CCCn2cccn2)cc1C (stereo not drawn) | -38.9
CCOC(=O)CCc1c(C)nc(SCCN2CCCC2)c(C#N)c1C | -63.9
COc1ccccc1Nc1nc(N)nc(CSC(=S)N2CCOCC2)n1 | -9.92
COc1ccc(NC(=O)CN2CCN(c3ccccc3C)CC2)cc1 | -41.2
CC(C(=O)Nc1nccs1)c1ccc([N+](=O)[O-])cc1 (stereo not drawn) | -72
Cc1nn(-c2ccccc2)c(N)c1Sc1cccc([N+](=O)[O-])c1.Cl | -65.9
Cc1c(CN2CCC(n3nccc3NC(=O)CCc3ccccc3)CC2)cnn1C | 12.6
COc1ccc(S(=O)(=O)Nc2ccc(-n3cnnn3)cc2)cc1[N+](=O)[O-] | 0.00208
COc1ccsc1C(=O)N1CCN(Cc2ccc3c(c2)OCO3)CC1 | -16.5
Cc1ccc(-c2nc(C3CCCN(S(=O)(=O)c4ccc(C)cc4)C3)no2)cc1 (stereo not drawn) | 12.2
Cn1nc(C(C)(C)C)cc1C(=O)NNC(=O)c1ccccc1Cl | 14.1
COc1cc(O)c(C(CCN2CCCCC2)c2ccc3c(c2)OCO3)c(OC)c1 (stereo not drawn) | -78.3
CCn1c(COc2ccc(Cl)cc2)nnc1SCc1nc2ccccc2[nH]1 | -17.7
Cc1cc2oc(=O)c(CC(=O)NCCCO)c(C)c2c2occ(C(C)(C)C)c12 | -9.35
Cc1cccc(C)c1NC(=O)CN(C)C(=O)c1cc([N+](=O)[O-])ccc1N1CCOCC1 | 24.1
COc1ccc(CCC(C)NCc2cc(OC)cc(OC)c2)cc1 (stereo not drawn) | -42.3
Cn1c(=O)c2sccc2n2c(CCCC(=O)N3CCN(c4ccccn4)CC3)nnc12 | -11.1
CCOC(=O)CCc1c(C)nc(SCC(=O)O)c(C#N)c1C | -2.59
CCN1CCN(C(=O)c2c(-c3c(Cl)cccc3Cl)noc2C)CC1 | 20.9
COc1ccc(C2=NN(C(=O)CN3CCCC3)C(c3ccc(OC)cc3)C2)cc1 (stereo not drawn) | -40.7
